Reference: the supplement of paper PMC7184167
Structures can show the parent of a compound that is named as a salt.

Test system: replication-induced senescent mouse newborn dermal fibroblasts (NBF)
Assay: relative cell viability of senescent cells (fraction); higher = less killing of senescent cells
Details: 1 µM; 3 days
Experimental: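 Replication-induced senescent newborn mouse skin fibroblasts (NBFs) in 24-well plates were treated with a Selleck FDA-approved drug library at 1 µM for 3 days.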

Structure (SMILES) | relative cell viability
N=C(N)NC(=N)N1CCOCC1 [Moroxydine HCl] | 0.965
O=C1CCC(N2C(=O)c3ccccc3C2=O)C(=O)N1 (stereo not drawn) [Thalidomide] | 0.296
CCC(C)(C)c1ccc(CC(C)CN2C[C@@H](C)O[C@@H](C)C2)cc1 (stereo partly drawn) [Amorolfine HCl] | 1.09
C#C[C@]1(O)CC[C@H]2[C@@H]3CCC4=CC(=O)CC[C@@H]4[C@H]3CC[C@@]21CC [Levonorgestrel] | 0.996
Nc1ccn([C@@H]2CS[C@H](CO)O2)c(=O)n1 [Lamivudine] | 0.759
Nc1nc2c(ncn2COC(CO)CO)c(=O)[nH]1 [Ganciclovir] | 0.995
COc1ccc(-n2nc(C(N)=O)c3c2C(=O)N(c2ccc(N4CCCCC4=O)cc2)CC3)cc1 [Apixaban] | 0.89
O=C1[C@H](CC[C@H](O)c2ccc(F)cc2)[C@@H](c2ccc(O)cc2)N1c1ccc(F)cc1 [Ezetimibe] | 0.901
C[C@]12C=CC(=O)C=C1CC[C@@H]1[C@@H]2[C@@H](O)C[C@@]2(C)[C@H]1CC[C@]2(O)C(=O)CO [Prednisolone] | 1.01
CCC[C@H](NC(=O)[C@@H]1[C@H]2CCC[C@H]2CN1C(=O)[C@@H](NC(=O)[C@@H](NC(=O)c1cnccn1)C1CCCCC1)C(C)(C)C)C(=O)C(=O)NC1CC1 [Telaprevir (VX-950)] | 0.411
O=C(O)c1cccnc1 [Nicotinic Acid] | 0.937
CCCCC1C(=O)N(c2ccccc2)N(c2ccccc2)C1=O [Phenylbutazone] | 0.899
CC(=O)OCC[N+](C)(C)C [Acetylcholine Chloride] | 0.052
